Measured values reported in PubChem BioAssay AID2716 (Broad Institute, 2010).
Among all 320,000 compounds or so, about 3,300 (1%) were called active.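 Rule for the calls: active = every valid replicate shows activation above 250% relative to neutral control wells; inactive = the rest, any valid replicate at or below 250%.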 Many of the other results were omitted from the sample, so actives are more common in it than they were.

experiment: yeast Mot1-301 growth rescue at high temperature, primary screen, SUMOylation pathway inhibitor project, S. cerevisiae, ATP luminescence, 38.5C (AID 2716);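 note: OY570 slx delta 5 strain wells were the positive control but not used for scaling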; details: S. cerevisiae Mot1-301 growth rescue, at 18.8 µM, hits give high values, percent above DMSO median, 100 means doubled

Growth rescue, inactive:
N#CC1=C(N)Oc2[nH]c(=S)[nH]c(=O)c2C12C(=O)Nc1ccccc12 (stereo not given) -12%, CCCCNC(=O)Cn1nc(C)c(S(=O)(=O)N2CCOCC2)c1C -1.53%, COc1ccc(CNC(=O)COc2cccnc2[N+](=O)[O-])cc1 -4.39%, COc1cccc(/C=N/NC(=O)C(=O)N2CCCC2)c1 11%, CCCCc1c(O)nc2n(c1=O)CCS2 -12.2%, NS(=O)(=O)c1ccc(CNC(=S)NC(=O)c2ccco2)cc1 -10.3%, CCOC(=O)C1CCCN(C(=O)c2ccc(C)c(S(=O)(=O)N3CCCCC3)c2)C1 (stereo not given) -5.7%, CCCCNC(=O)CN1C(=O)NC(Cc2ccccc2)(Cc2ccccc2)C1=O -4.3%, CCOC(=O)C1CCc2nc3ccccc3c(=O)n21 (stereo not given) 141%, Cc1cccc2c1N(CCOc1ccccc1)C(=O)C2=O -12.8%, COc1cc2ccccc2cc1C(=O)Nc1ccc(N2CCOCC2)cc1 4.29%, CCC(=C/c1sc2ccc3ccccc3c2[n+]1C)/C=C1\Sc2ccc3ccccc3c2N1C 6.07%, CCOC(=O)C1(Cc2cccc(OC)c2)CCN(C(C)COC)CC1 (stereo not given) 9.8%, O=C(CSc1nc2[nH]c(=O)[nH]c(=O)c2s1)Nc1cccc(F)c1 -17.9%, COc1cc(OC)cc(C(=O)NCC(=O)OCC(=O)NC(C)CCc2ccccc2)c1 (stereo not given) -11.2%, O=C(CSCc1ccc(Cl)cc1)N1CCN(Cc2ccc3c(c2)OCO3)CC1 194%, Nc1c(-c2cccc(Cl)c2)cnn1-c1cccc([N+](=O)[O-])c1 0.816%, O=C(NC1CCCC1)C(c1ccc(N2CCOCC2)cc1)N(C(=O)c1ccco1)c1ccccc1F (stereo not given) 95.4%, COc1ccc(CNC(=O)c2cc(C(=O)C3CC3)c[nH]2)cc1 -7.94%, O=C(NCC#CCSc1nnc(-c2cccc3ccccc23)o1)c1cccs1 -7.8%, Cc1cccc(C(=O)N[C@H](C(=O)NCc2cccs2)C(C)C)c1 14.3%, COc1ccccc1-c1nn(Cc2ccccc2)cc1C(=O)N1CCN(c2ncccn2)CC1 -5.43%, COc1cccc(CNC(=O)Cn2c(=O)oc3cc(S(=O)(=O)N4CCCCC4)ccc32)c1 4.01%, COc1ccc(Cc2nnc(SCC(=O)N(c3ccccc3)C(C)C)n(N)c2=O)cc1 2.77%, CCCCN(C(=O)c1nn(C)c(=O)c2ccccc12)c1c(N)n(CCC)c(=O)[nH]c1=O -14.8%, Cc1cc(S(=O)(=O)c2cc3ccc(O)c(C)c3oc2=O)ccc1F 2.17%, Cc1nnc(SCc2cc(=O)[nH]c(N3CCN(Cc4ccccc4)CC3)n2)s1 18.3%, COc1ccc(NC(=O)c2cc3nc(-c4ccccc4)cc(C)n3n2)cc1OC 50%, CCc1cc(=O)oc2cc(C)cc(OC(C)C(=O)O)c12 (stereo not given) -0.434%, COc1cccc(/C=N\Nc2nncc(-c3ccccc3)n2)c1 -1.53%, Cc1ccc(S(=O)(=O)N2[C@@H](c3cccc4ccccc34)C(C(=O)O)=C[C@H]2C(C)(C)C)cc1 29.9%, Cc1cc(NC(=O)CSCC(=O)NC(C)c2ccccc2)no1 (stereo not given) 4.77%, COc1ccc(N(C)S(=O)(=O)c2cccc3nsnc23)cc1 -12.6%, Cc1cc(C)nc(SCc2nnc(SCC(=O)Nc3ncc(C)s3)n2Cc2ccco2)n1 -12%, CN(C)CCCN(Cc1cc2cc3c(cc2[nH]c1=O)OCCO3)C(=O)NC1CCCCC1 4.3%, CCOc1ncccc1C(=O)Nc1ccc2c(c1)OCCO2 6.77%

Growth rescue, active:
Cn1c(C(=O)NCCc2ccsc2)cc2c(=O)n(C)c3ccccc3c21 385%, Cc1nn(CCOc2ccccc2)c(=O)n1-c1ccccc1F 1160%, Cc1ccc(NC(=O)Nc2cccc(C(F)(F)F)c2)nc1 471%, Cc1ccc2c(c1)N(CC(=O)NCC1CCCO1)C(=O)CO2 (stereo not given) 346%, CCCCC(=O)N/N=C(\C)CC(=O)Nc1cc(Cl)ccc1OC 1520%, O=C(O)c1cnn2c(C(F)(F)F)cc(-c3ccccc3)nc12 310%, O=C(CSCc1ccc(Cl)cc1)N1CCCCC1 1570%, O=C(CCc1ccccc1)NNC(=O)c1ccc(Br)cc1 631%, O=C(Cn1c(=O)sc2ccccc21)Nc1ccc2c(c1)OCCO2 284%
